From PubChem BioAssay (Tox21)
Results filed as inconclusive are left out. Unmarked numbers belong to inactive results. The call rests on the fitted dose curve.

Assay: qHTS assay to identify small molecule agonists or antagonists of the thyroid stimulating hormone receptor (TSHR) signaling pathway - wild type cell line counter screen (AID 1259384)
Conditions: HEK293 wild type, cAMP HTRF counter-screen; series mostly up to 92.4 µM; cAMP activity change: at the top concentration
Description: U.S. Tox21 Program National Center for Advancing Translational Sciences [NCATS] NIH Chemical Genomics Center [NCGC] U.S. Environmental Protection Agency [EPA] National Institutes of Environmental Health Sciences [NIEHS] National Toxicology Program [NTP] U.S. Food and Drug Administration [FDA] Tox21 Assay Overview: TSHR is the receptor for thyrotropin (thyroid stimulating hormone or TSH), a member of the glycoprotein hormone family. TSH is released by the anterior pituitary gland and is the main regulator of thyroid gland growth and development. Upon binding circulating thyrotropin, a G-protein signal cascade activates adenylyl cyclase and […] cAMP concentration is increased. cAMP is a key second messenger involved extensively in cellular signal transduction pathways associated with the majority of G-protein coupled receptors (GPCRs). The activation of these GPCRs by neurotransmitters, lipids, nucleotides, peptides and hormones results in the activation or the inhibition of plasma membrane-bound adenylate cyclase through heterotrimeric G-proteins. A cell-based TSHR-Hek293 assay can be used to identify TSHR agonists. To eliminate the false positive compounds identified from screening a cell-based TSHR-Hek293 cell line, cAMP assay in a wild type Hek293 cells was used as a counter screening.
Tox21 Assay Protocol Summary: Hek293 cells (wild type) were dispensed at 800 cells/4 uL/well in 1536-well white plates using a Multidrop dispenser. After the assay plates were incubated at a 37 C/5% CO2 incubator for 18 hrs, 23 nL of compounds dissolved in DMSO, positive controls or DMSO only was transferred to the assay plate by a pin tool, followed by 1 ul medium containing Ro20-1724. After 30 min of incubation at room temperature, 2.5 ul/well of cAMP-d2 and 2.5 ul/well of anti-cAMP-cryptate were added respectively into the assay plates using a Flying Reagent Dispenser. The plates were incubated at room temperature for 1 hr. The fluorescence intensity in the plates was measured using an Envision plate reader. Each test compound was measured at 15 concentrations and in triplicates.
On the % scale 0 is the no-effect control and ±100 the full control effect.

Compound | cAMP activity change
c1ccc(CNCc2ccccc2)cc1 | 4.01%
Oc1ccc(O)c2c(O)cccc12 | -0.601%
CCOC(=O)CC(C)C | 2.3%
COC(Cc1ccccc1)OC | 3.35%
O=C(O)Cc1sc(-c2ccccc2)nc1-c1ccc(Cl)cc1 | 6.3% [at 42.5 µM, stronger effect = higher value]
COc1ccc(OC)c(OC)c1 | 2.62%
CCCCCCCCCCCCC(=O)O | 6.95%
CC1(C)CCC(C)(C)c2cc(NC(=O)c3ccc(C(=O)O)cc3)ccc21 | -5.55% [at 42.5 µM, stronger effect = higher value]
CCOc1nc2cccc(C(=O)O)c2n1Cc1ccc(-c2ccccc2-c2nn[nH]n2)cc1 | 7.7% [at 42.5 µM, stronger effect = higher value]
CC(C)(C)C1CCCCC1O (stereo not given) | 0.495%
Cc1ccccc1N=Nc1ccc(N=Nc2c(O)ccc3ccccc23)c(C)c1 | 4.1% [at 42.5 µM, stronger effect = higher value]
CCCCCCCCN(C)C | 0.714%
CN1CCC(=C2c3ccccc3CCc3sccc32)CC1 | 5.07% [at 42.5 µM, stronger effect = higher value]
CCOC(=O)C1=NN(c2ccccc2)C(=O)C1 | -0.589%
NC[C@H]1O[C@H](O[C@H]2[C@H](O)[C@@H](O[C@H]3O[C@H](CO)[C@@H](O)[C@H](N)[C@H]3O)[C@H](N)C[C@@H]2N)[C@H](O)[C@@H](O)[C@@H]1O | 0.52% [at 8.39 µM, stronger effect = higher value]
N#CCCNCCC#N | 6.64%
CCN(CC)CCOC(=O)C1(c2ccccc2)CCCC1 | -1.36% [at 42.5 µM, stronger effect = higher value]
O=[N+]([O-])c1cccc(Cl)c1Cl | 2.78%
O=S1(=O)c2cccc3cccc(c23)N1CCCN1CCN(c2ccc(F)cc2)CC1 | 1.78% [at 42.5 µM, stronger effect = higher value]
O=C1[C@H](CC[C@H](O)c2ccc(F)cc2)[C@@H](c2ccc(O)cc2)N1c1ccc(F)cc1 | 4.08% [at 42.5 µM, stronger effect = higher value]

Compound | cAMP activity change
O=C(Cl)c1ccc([N+](=O)[O-])cc1 | 1.01%
CCCCCCCCCCCCCCCC(=O)OC/C=C(C)/C=C/C=C(C)/C=C/C1=C(C)CCCC1(C)C | -4.92%
O=C(O)C(c1ccc(Cl)cc1)c1ccc(Cl)cc1 | -0.267%
CCCCOC(=O)c1ccccc1C(=O)OCC(CC)CCCC (stereo not given) | -3.4%
CC(=O)Nc1ccc(/C=N/NC(N)=S)cc1 | 2.8% [at 42.5 µM, stronger effect = higher value]
CC(=O)c1ccc2c(c1)[C@H](NC(=O)c1ccc(F)cc1)[C@@H](O)C(C)(C)O2 | 5.32%
CCCCCCCCCO | -0.283%
CC(=O)N(O)CCCCCNC(=O)CCC(=O)N(O)CCCCCNC(=O)CCC(=O)N(O)CCCCCN | 0.493% [at 42.5 µM, stronger effect = higher value]
Cc1ccc(C(C)c2ccc(C)c(C)c2)cc1C | 2.62%
O=C(O)C1CCC(C(=O)O)CC1 (stereo not given) | -2.55%
CC[C@H](C)[C@@H](C(=O)O)n1sc2ccccc2c1=O | 5.24%
C=C(C)C(=O)OCCOc1ccccc1 | 6.9%
Cc1ccc(O)c([C@H](CCN(C(C)C)C(C)C)c2ccccc2)c1 | -3.02% [at 42.5 µM, stronger effect = higher value]
Cc1cc(C)c(S(=O)(=O)O)cc1N=Nc1cc(S(=O)(=O)O)c2ccccc2c1O | 0.267%
COCCCCCCCCOCCC[Si](C)(O[Si](C)(C)C)O[Si](C)(C)C | -2.09%
CC(=O)NCCCS(=O)(=O)O | 4.07% [at 42.5 µM, stronger effect = higher value]
CN1CCN(C2=Nc3ccccc3Sc3ccc(Cl)cc32)CC1 | 3.49% [at 42.5 µM, stronger effect = higher value]
CC(C)c1cccc(C(C)C)c1NC(=O)NS(=O)(=O)c1cc(C(C)(C)O)co1 | -2.69%
CC(C)(C)c1cc(O)c(C(C)(C)C)cc1O | -3.47%
Nc1ccc(C(=O)N2CC3CC(CN(Cc4ccccc4)C3)C2)cc1 | 2.01% [at 42.5 µM, stronger effect = higher value]
